The record followed here is PubChem BioAssay (NCI).

Holding throughout (assay): NCI-60 one-dose screen, 48 h (100 = growth as untreated, 0 = no growth, -100 = all killed)
What all share (conditions): 10 µM

Test [1] concerns RPMI-8226 leukemia.
For test [2], the system named is OVCAR-8 ovarian.
In test [3] the test system is OVCAR-5 ovarian.
Test [4] concerns OVCAR-4 ovarian.
For test [5], the system named is SK-OV-3 ovarian.
The test system of test [6] is IGROV1 ovarian.
The subject of test [7] is OVCAR-3 ovarian.
Test [8] concerns HS 578T breast.
In test [9] the test system is NCI/ADR-RES ovarian.
The subject of test [10] is T-47D breast.

The panel holds about 83,000 compounds, 20% with a hit somewhere; the sample as a whole holds those more often.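 Single-dose data. Exposure time 48 hours. Values below 10 considered active.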 Unmarked numbers belong to inactive results. The source made the active and inactive calls.

In the case of `COc1cc(C(=O)N2CCN(c3ccccc3OC)CC2)c(N)cc1OCCCN1CCN(c2ccccc2OC)CC1`, the growth in [1] was 56.4%; in [2] it was 101%; in test [3], 81.6%; in test [4], 77.7%; in test [5] it was 75.4%; in [6], 77.6%. The growth in test [7] is 77.7%; in test [8], 99%; in test [9], 80.1%; in test [10], 50.9%.

As for `COc1ccc(/C=C2/CN(C(=O)c3ccc(C)cc3)C/C(=C\c3ccc(OC)cc3)C2=O)cc1`, the growth in test [1] is -6.11% (active); in test [2] it was 88.9%; in test [3], 109%; in test [4], 83.8%; in test [5], 99.1%; in test [6] it was 89.8%. For the same compound, the growth is 90.7% in [7], 92% in test [8], 86.7% in test [9] and 69.3% in test [10].

With `Cc1[nH]nc2c1C(c1cnn(C)c1)C(C#N)=C(N)O2` (stereo not given), the growth is 99.3% in test [1]; 99.8% in [2]; 109% in test [3]; 101% in test [4]; 103% in test [5]; 106% in [6]. The growth in test [7] is 106%; in test [8], 104%; in [9] it was 108%; in [10], 96.4%.

Take `O=C(O)c1ccc(P(=O)(O)O)c([N+](=O)[O-])c1`: the growth in [1] is 102%; in test [2], 98%; in test [3] it was 107%; in test [4] it was 104%; in [5] it was 107%; in test [6], 119%. For the same compound, the growth is 111% in test [7], 104% in test [8], 108% in [9] and 104% in test [10].

Take `Nc1nc(-c2ccccc2Cl)cc(-c2ccc(Cl)cc2Cl)n1`: the growth in test [1] is 35.2%; in test [2] it was 71.2%; in [3], 96.2%; in test [4], 79.6%; in test [5], 93%; in [6] it was 74.7%. Moreover, the growth was 85.2% in test [7], 61.9% in test [8], 79.8% in test [9] and 63.7% in [10].

`O=C(Nc1nc2ccc(F)cc2s1)c1cc(-c2ccc(F)cc2)n2nc(-c3ccccc3)cc2n1`: the growth in test [1] was 97.7%; in test [2], 38.6%; in [3], 107%; in [4], 17.9%; in [5], 86.4%; in [6] it was 122%. In addition, the growth is 82.8% in test [7], 73.3% in test [8], 53% in test [9] and 75.2% in [10].

With `N#CSCC1CC(O)(c2ccccc2)CC(c2ccc(Cl)cc2)O1` (stereo not given), the growth was 18.1% in [1]; 66.7% in test [2]; 101% in test [3]; 40% in [4]; 102% in test [5]; -25.7% (active) in test [6]. The growth was -36% (active) in [7], 21% in [8], 47.2% in test [9] and 27.4% in [10].

On to `COc1cc(C(=O)/C=C/c2cc(-c3cc(OC)c(OC)c(OC)c3)n[nH]2)cc(OC)c1OC`, for which the growth in test [1] was -46.1% (active); in test [2] it was 8.1% (active); in [3], 44.9%; in [4], 34.2%; in test [5], 47.3%; in test [6], -20% (active). Further, the growth is 7.64% (active) in test [7], 62.4% in test [8], 34.6% in test [9] and -26.1% (active) in [10].

For the compound `O=C1OCC2=C1C(c1cccc(Cl)c1)c1cc3c(cc1N2CCO)OCO3` (stereo not given), the growth was 22.4% in test [1]; 25.1% in test [2]; 31.2% in test [3]; 64.5% in test [4]; 19.4% in test [5]; 44% in test [6]. Further, the growth in [7] was -50.6% (active); in test [8], -5.17% (active); in test [9] it was -11% (active); in test [10], 62.6%.

With `FC(F)(F)c1ccc2nc(-c3nc(-c4ccccc4)n4ccccc34)[nH]c2c1`, the growth in test [1] was 51.6%; in [2] it was 17.3%; in test [3] it was 85.6%; in [4] it was -3.4% (active); in test [5], 52.8%; in [6] it was 67.7%. For the same compound, the growth in [7] is 79.1%; in test [8], 103%; in test [9], 44.4%; in test [10] it was 48.3%.

For `CSc1nc(=O)n(Cc2ccc(F)cc2)c(=O)n1Cc1ccc(C)cc1`, the growth in [1] was 99.2%; in test [2], 97.6%; in test [3], 102%; in test [4] it was 98.4%; in [5], 98.7%; in test [6] it was 107%. The growth in test [7] was 101%; in test [8], 109%; in test [9], 86.6%; in [10] it was 87%.

For the compound `CCN(CC)CCCC(C)Nc1nc(-c2ccc(OC)cc2)nc2cc(Cl)ccc12` (stereo not given), the growth in test [1] is 55.2%; in test [2], 76.1%; in test [3], 65.8%; in test [4], 68.7%; in test [5], 91.4%; in [6] it was 44.3%. Further, the growth in test [7] is 69.6%; in [8] it was 70.4%; in test [9], 71.3%; in test [10], 60.2%.

Regarding `Cc1ccc(C)c(C(O)(c2cc(C)ccc2C)C2(O)CCCCC2)c1`, the growth in [1] is 89.7%; in test [2], 97.5%; in test [3] it was 97.9%; in [4], 93%; in test [5], 90.9%; in [6], 104%. Moreover, the growth is 93.6% in test [7], 94.1% in test [8], 94.8% in test [9] and 72.5% in [10].

With `O=C1OCC2=C1C(c1cccc(Cl)c1)c1cc3c(cc1N2CCO)CCC3` (stereo not given), the growth in test [1] is 17.3%; in test [2], 4.21% (active); in test [3], 46.1%; in [4] it was 50.4%; in [5], 23.5%; in test [6] it was 15.9%. Besides, the growth in test [7] was -54.2% (active); in test [8] it was -1.05% (active); in [9] it was -23% (active); in test [10] it was 66.1%.

As for `Nc1c(C(=O)Nc2ccccc2)sc2nc3c(cc12)C(O)CCC3` (stereo not given), the growth is 11.6% in test [1]; 31% in test [2]; 57.1% in [3]; 61.3% in [4]; 18.7% in test [5]; 29.4% in test [6]. The growth in [7] is -19.1% (active); in test [8], 39.6%; in test [9], 11.6%; in test [10] it was 53.9%.

Regarding `COc1ccc2c(c1OC)O/C(=C\c1ncc([N+](=O)[O-])n1C)C2=O`, the growth is 34.9% in test [1]; -18.2% (active) in test [2]; 53.7% in test [3]; 78.9% in [4]; 24.8% in [5]; -14.8% (active) in test [6]. Besides, the growth is -24.2% (active) in test [7], 46.5% in test [8], 15.1% in test [9] and 94.8% in test [10].

For the compound `CCN(CC)CCOc1nc2ccccc2c2c1-c1ccc(OC)cc1C2=O`, the growth in [1] was -14.3% (active); in test [2], 6.78% (active); in test [3], 25.8%; in test [4] it was 6.09% (active); in test [5], 43.5%; in test [6], -37.9% (active). For the same compound, the growth in [7] was -18.6% (active); in test [8], 1.77% (active); in test [9], -12.8% (active); in test [10] it was 47.1%.

For the compound `O=[N+]([O-])c1cccc(-c2ncc(-c3ccc(Cl)cc3Cl)[nH]2)c1`, the growth was -8.35% (active) in [1]; 83.5% in [2]; 117% in test [3]; 70% in test [4]; 115% in test [5]; 26.6% in test [6]. Besides, the growth is 59.8% in test [7], 44.9% in [8], 97.2% in test [9] and 79% in test [10].

Regarding `O=C1N=NC2=C1c1c3ccccc3c(O)n1CC2`, the growth in test [1] is 101%; in test [2] it was 101%; in [3] it was 103%; in test [4], 106%; in test [5], 100%; in [6], 117%. Besides, the growth is 127% in test [7], 147% in test [8], 105% in test [9] and 103% in test [10].

With `CC1(C)OC2=C(CC1Br)C(=O)C(=O)c1ccccc12` (stereo not given), the growth in test [1] is -28.1% (active); in test [2], -46.4% (active); in [3], -80.5% (active); in test [4], -99.4% (active); in test [5], 77.8%; in [6] it was -80.2% (active). Moreover, the growth in test [7] was -96.5% (active); in [8], 8.65% (active); in test [9], -44.7% (active); in test [10], -45.4% (active).

With `O=C1OCC2=C1C(c1cccc(Cl)c1)c1cc3c(cc1N2CCO)OCCO3` (stereo not given), the growth in test [1] is 20.2%; in test [2], 1.27% (active); in test [3], 30.3%; in [4], 56.2%; in test [5] it was 26.1%; in test [6], 22.2%. Moreover, the growth in test [7] is -52.2% (active); in [8] it was -6.14% (active); in test [9], 0.234% (active); in test [10], 73.5%.

Regarding `CCCCOc1ccc(NC(=O)Nc2nnc(C)s2)cc1`, the growth in test [1] is 80.8%; in test [2], 90.5%; in [3] it was 102%; in [4], 100%; in test [5], 102%; in test [6], 91.6%. The growth in [7] is 120%; in test [8], 116%; in test [9], 93.3%; in test [10], 77.9%.

For the compound `O=C(NC(Cc1ccc(O)cc1)C(=O)N=Nc1c(O)[nH]c2ccccc12)c1ccccc1` (stereo not given), the growth in test [1] is 112%; in test [2], 93.9%; in [3] it was 110%; in [4], 95.7%; in test [5] it was 103%; in test [6], 108%. The growth in test [7] was 103%; in test [8], 101%; in test [9], 98.7%; in test [10], 107%.

On to `COc1cc(-c2cc(-c3cc4c([nH]c5ccccc54)c(-c4cc(OC)c(OC)c(OC)c4)n3)cc(-c3ccccc3)n2)cc(OC)c1OC`, for which the growth in [1] was 46%; in test [2], 70.2%; in test [3], 88.6%; in test [4] it was 58.6%; in test [5], 90.7%; in test [6], 74.6%. In addition, the growth was 72.3% in test [7], 52.5% in test [8], 42% in [9] and 43.3% in test [10].

`O=C(CCCCC(=O)Nc1ccc2c(c1)/C(=C/c1ccc[nH]1)C(=O)N2)NO`: the growth in test [1] was 96.3%; in test [2], 69.4%; in test [3], 100%; in [4] it was 56.6%; in test [5], 73.6%; in test [6], 95.5%. For the same compound, the growth in test [7] is 36.9%; in [8] it was 72.4%; in test [9], 93.8%; in test [10] it was 0.269% (active).

With `CSC1=NCCCC1`, the growth was 106% in [1]; 106% in test [2]; 112% in test [3]; 105% in [4]; 108% in [5]; 108% in test [6]. Besides, the growth in test [7] is 110%; in test [8], 116%; in [9], 118%; in [10] it was 107%.

Regarding `C#Cc1ccc(-n2c(/C=C/c3ccc(O)c(OC)c3)nc3ncccc3c2=O)cc1`, the growth was 83.5% in [1]; 97.1% in [2]; 108% in test [3]; 80.8% in test [4]; 107% in test [5]; 95.6% in test [6]. The growth in [7] is 100%; in [8], 104%; in test [9], 109%; in test [10], 91.1%.
